# Data reported in a collection of fitness landscapes (doi:10.1016/j.celrep.2020.107928).
# Whole data set: some 81,000 sequences, median “one-hybrid fitness for binding parS DNA” near -0.17, cut for the highest 2% near 0.51. For the sample, the highest values were picked, then their nearest neighbours and some sequences at random.
# B1: Caulobacter ParB omega fusion; a variant is named by its letters at X, in order, B8GW30 (parent)
# chain: MESVVVGEPGMSEGRRGLGRGLSALLGEVDAAPAQAPGEQLGGSREAPIEILQRNPDQPRRTFREEDLEDLSNSIREKGVLQPILVRPSPDTAGEYQIVAGERAWRAAQRAGLKTVPIMVRELDDLAVLEIGIIENVQRADLNVLEEALSYKVLMEKFERTQENIAQTIGKSXSHVANXMRLLXLPDEVQSYLVSGELTAXHARAIAAAADPVALAKQIIEGGLSVRETEALARKAPNLSAGKSKGGRPPRVKDTDTQALESDLSSVLGLDVSIDHRGSTGTLTITYATLEQLDDLCNRLTRGI
# Variants of: B1
# Test: one-hybrid fitness for binding parS DNA (scaled: cognate 1, non-cognate 0); higher = stronger binding
# Settings: with parS DNA site
# Summary of the method: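 The reporter was HIS3, with the binding site 19 bp from the promoter, in E. coli USO used for bacterial one-hybrid selection of Caulobacter ParB libraries with four specificity codons randomised. Growth was on M9 lacking histidine, with 0.1 mM IPTG and 5 mM 3-AT, for 48 hours at 37°C. Illumina sequencing covered plasmids before and after selection; three replicate libraries were pooled and variants with under 10 reads dropped. A fitness score is the log change in variant-to-wild-type read ratio, rescaled to the cognate and non-cognate references.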
row,Variant,one-hybrid fitness for binding parS DNA
1,IKIT,≤ 0.2
2,LFDR,≤ 0.2
3,IRTA,≤ 0.2
4,MSDQ,≤ 0.2
5,EAWR,≤ 0.2
6,DRKV,≤ 0.2
7,LAGW,≤ 0.2
8,RPIL,≤ 0.2
9,QIFK,≤ 0.2
10,ANVG,≤ 0.2
11,RTLR,≤ 0.2
12,RTGM,0.33
13,RTHP,≤ 0.2
14,RTGH,≤ 0.2
15,RTRN,0.396
16,RTRQ,≤ 0.2
17,RTGG,0.997
18,RTHG,1.01
19,RTRG,0.908
20,RTLG,1.02
21,RTHN,0.45
22,RTLQ,≤ 0.2
23,DCRS,≤ 0.2
24,IAEG,≤ 0.2
25,SAYT,≤ 0.2

row,Variant,one-hybrid fitness for binding parS DNA
1,MHTF,≤ 0.2
2,PSYT,≤ 0.2
3,VTEN,≤ 0.2
4,RTYQ,≤ 0.2
5,NTYG,≤ 0.2
6,RTYG,1.02
7,HADL,≤ 0.2
8,RPPT,≤ 0.2
9,RIIK,≤ 0.2
10,RIPN,≤ 0.2
11,RCPT,0.604
12,RIPT,0.549
13,RIPP,≤ 0.2
14,RIIT,0.715
15,REPT,≤ 0.2
16,RIIN,0.379
17,YDNV,≤ 0.2
18,FNSY,≤ 0.2
19,TSTS,≤ 0.2
20,SATQ,≤ 0.2
21,RMWK,≤ 0.2
22,RLRL,≤ 0.2
23,KRHS,≤ 0.2
24,PLTH,≤ 0.2
25,RAYM,0.324

row,Variant,one-hybrid fitness for binding parS DNA
1,RAHT,0.928
2,RAHH,0.26
3,RACN,0.41
4,RAYR,≤ 0.2
5,RAQF,0.229
6,RAYT,0.904
7,RACD,≤ 0.2
8,RAHM,0.329
9,RACT,0.852
10,RAQT,0.894
11,RAQM,0.31
12,MLRS,≤ 0.2
13,GTET,≤ 0.2
14,SSAG,≤ 0.2
15,DLPN,≤ 0.2
16,DGPD,≤ 0.2
17,NYGR,≤ 0.2
18,SRPW,≤ 0.2
19,LATK,≤ 0.2
20,AQEG,≤ 0.2
21,QIWY,≤ 0.2
22,RARQ,≤ 0.2
23,RAGR,≤ 0.2
24,RANN,0.434
25,RAGQ,≤ 0.2

row,Variant,one-hybrid fitness for binding parS DNA
1,RART,0.836
2,RAGT,0.92
3,RANT,0.907
4,RAND,0.215
5,RASQ,≤ 0.2
6,RAST,0.911
7,RARF,0.28
8,RASY,0.459
9,PKYV,≤ 0.2
10,APEG,≤ 0.2
11,FICL,≤ 0.2
12,GDRF,≤ 0.2
13,VNRI,≤ 0.2
14,QPAD,≤ 0.2
15,QAKR,≤ 0.2
16,PSVL,≤ 0.2
17,PTYM,≤ 0.2
18,RADR,≤ 0.2
19,RAWH,0.223
20,RALQ,≤ 0.2
21,RADT,0.732
22,RADK,≤ 0.2
23,RAWN,0.384
24,RALT,0.888
25,RAWT,0.809

row,Variant,one-hybrid fitness for binding parS DNA
1,RALK,≤ 0.2
2,MCRN,≤ 0.2
3,QVLP,≤ 0.2
4,NHYR,≤ 0.2
5,EVTS,≤ 0.2
6,GHDR,≤ 0.2
7,HVTM,≤ 0.2
8,PTLD,≤ 0.2
9,TYDN,≤ 0.2
10,AAAL,≤ 0.2
11,LNIY,≤ 0.2
12,RIMP,≤ 0.2
13,RIMS,1.04
14,RPMS,≤ 0.2
15,RIMH,0.264
16,RCMP,0.232
17,RLMD,≤ 0.2
18,RLMN,0.459
19,RMML,≤ 0.2
20,RLMS,1.04
21,RMMS,1.03
22,RCMS,1.01
23,RMMD,≤ 0.2
24,THDG,≤ 0.2
25,EQQR,≤ 0.2

row,Variant,one-hybrid fitness for binding parS DNA
1,MVPW,≤ 0.2
2,ASII,≤ 0.2
3,PLHG,≤ 0.2
4,GYPH,≤ 0.2
5,CVTM,≤ 0.2
6,RSMN,0.402
7,RSMH,0.245
8,RKMN,0.372
9,RHMH,≤ 0.2
10,RRMS,0.704
11,RKMS,0.876
12,RKMD,≤ 0.2
13,RSMS,0.994
14,RRMN,0.4
15,RRMP,≤ 0.2
16,RHMD,≤ 0.2
17,RHMS,0.966
18,PLPS,≤ 0.2
19,QYNK,≤ 0.2
20,EHAS,≤ 0.2
21,VMVC,≤ 0.2
22,RHYV,≤ 0.2
23,SIFD,≤ 0.2
24,LPVS,≤ 0.2
25,RFMS,0.983

row,Variant,one-hybrid fitness for binding parS DNA
1,RAMS,1.02
2,RTMH,≤ 0.2
3,RFMH,≤ 0.2
4,RFMP,≤ 0.2
5,RAMH,≤ 0.2
6,RAMD,≤ 0.2
7,RTMD,≤ 0.2
8,RTMS,0.981
9,TRVI,≤ 0.2
10,NMKR,≤ 0.2
11,LWSA,≤ 0.2
12,HELA,≤ 0.2
13,TPTY,≤ 0.2
14,TLRR,≤ 0.2
15,NTKA,≤ 0.2
16,DTKA,≤ 0.2
17,RTKA,0.808
18,RTVA,0.566
19,NTVA,≤ 0.2
20,WIMN,≤ 0.2
21,RIYI,≤ 0.2
22,TADM,≤ 0.2
23,QLFQ,≤ 0.2
24,KDMG,≤ 0.2
25,RKAN,0.343

row,Variant,one-hybrid fitness for binding parS DNA
1,RKAG,0.959
2,RKFK,≤ 0.2
3,RKAH,≤ 0.2
4,RKFG,0.946
5,RKFQ,≤ 0.2
6,VRYQ,≤ 0.2
7,SMCS,≤ 0.2
8,TFRT,≤ 0.2
9,GREF,≤ 0.2
10,GPDK,≤ 0.2
11,TATR,≤ 0.2
12,NFFG,≤ 0.2
13,NFAG,≤ 0.2
14,DFAG,≤ 0.2
15,KFFG,≤ 0.2
16,RFAG,0.941
17,RFFG,0.776
18,SCLF,≤ 0.2
19,FALR,≤ 0.2
20,IHMV,≤ 0.2
